# Source: PubChem BioAssay (NCI)
# About 83,000 compounds went through this panel and 20% of them were active in at least one assay; those are over-represented in the sample as a whole.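 48-hour exposure, single concentration, 96-well plates; percent growth endpoint where 0 means no net growth. Active: below 10.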 A number with no mark means an inactive call. Calls of active or inactive are those of the source.
# System: COLO 205 colon
# Assay: NCI-60 one-dose screen, 48 h (100 = growth as untreated, 0 = no growth, -100 = all killed)
# Details: 10 µM unless noted
# Description: Cells are grown in 96 well plates and exposed to the test compound for 48 hours. Compounds are tested at a single concentration, which is 10^-5 M for most compounds. The reported endpoint is percent growth (GI% or GIPRCNT), where numbers from 0 - 100% represent growth inhibition, and numbers from -100% - 0 represent cell death. For example, a value of 40 represents 60% growth inhibition. A value of 0 means no net growth occurred over the course of the experiment. A value of -40 indicates 40% of cells at the beginning of the experiment died by the end of the experiment. A value of -100 means all cells are dead at the end of the experiment.
# NCI-60 Human Tumor Cell Lines Screen was performed using the standard one-dose NCI protocol, which is described in more detail at https://dtp.cancer.gov/discovery_development/nci-60/default.htm.
# Compounds with GIPRCNT values below 10 were considered active. Activity score was based on GIPRCNT using the following formula: […]
# Score is 0 for GIPRCNT values of 100 or above, 50 for GIPRCNT values of 0, and 100 for GIPRCNT values of -100.
row,Structure (SMILES),growth
1,COc1cccc(COc2ccc(/C=C3/C(=O)Nc4cc(Cl)ccc43)cc2)c1,102%
2,COc1cc(/C=C/C(=O)c2ccc(F)cc2)ccc1Oc1nc(NCCO)nc(N2CCOCC2)n1,122%
3,COc1ccc(NC(=O)c2sc3nc(-c4cnccn4)cc(-c4cccs4)c3c2N)cc1,64.7%
4,Cc1ccc(-c2nc(C(Cl)Cl)nc3cc(-c4ccccc4)nn23)cc1,-69.4% (active)
5,c1ccc2c(NCCCN3CCOCC3)c3oc4ccccc4c3nc2c1,-67.8% (active)
6,COc1cc2nc(-c3ccc(Cl)cc3)cc(OCCCNCC3CCCO3)c2cc1OC (stereo not given),33.5%
7,CNC(=O)c1cc(-c2ccc(NC(=O)Nc3ccc(N4CCN(C)CC4)c(C(F)(F)F)c3)cc2)nc2cccnc12,-41% (active)
8,Cn1cc(-c2cc(N)n3nc(-c4cn(C)c5ccc(Cl)cc45)cc3n2)c2cc(Cl)ccc21,119%
9,COc1cccc(-c2nn(-c3ccccc3)cc2-c2ccnc(N3CCN(C(=O)Nc4ccc(F)cc4)CC3)c2)c1,64.7%
10,COC(=O)C1CN(S(=O)(=O)/N=C2\NC(=O)NC2=C(Cl)Cl)C1,124%
11,CC(C)(C)OC(=O)N1C(=O)c2c(c3c4ccccc4[nH]c3c3ccc4ccccc4c23)C1=O,68.1%
12,CN(C)c1ccc(/C=C2\Cc3c(F)ccc(Br)c3C2=O)cc1,98.1%
13,C[C@@H](Nc1c(C#N)cnc2ccc(-c3cnc(N)nc3)cc12)c1ccccc1,17.3%
14,N/C(=N\c1nc2c(Br)cccc2s1)C(Br)Br,1.7% (active)
15,COc1ccccc1C(=O)CSc1nc(Nc2ccc(S(N)(=O)=O)cc2)c2ccccc2n1,107%
16,CCOC(=O)c1c(Nc2ccccc2)nn2c(N)c(C#N)c(-c3ccc(OC)cc3)nc12,96.3%
17,COc1ccc(-c2nc3ccc(-c4nnc(SCC(=O)Nc5ccc(C(C)=O)cc5)o4)cc3[nH]2)cc1,113%
18,CC(C)Sc1nc(Nc2ccc(S(N)(=O)=O)cc2)c(C#N)c(-c2ccc(F)cc2)n1,79%
19,N#Cc1nc(-c2ccccc2)oc1S(N)(=O)=O,96.7%
20,O=C1c2c(c3c4cc(Br)ccc4[nH]c3c3ccc4ccccc4c23)C(=O)N1CCO,92%

row,Structure (SMILES),growth
1,COc1cc(/C=C/C(=O)c2cc(OC)c(OC)c(OC)c2)ccc1Oc1nc(NCCO)nc(N2CCOCC2)n1,3.69% (active)
2,C=C1CC[C@H]2[C@@](C)(CCC3OC(c4ccc(OCc5cn(C6CC(OC(C)=O)C(OC(C)=O)C(COC(C)=O)O6)nn5)cc4)OC[C@]32C)[C@@H]1/C=C/C1=CCOC1=O (stereo not given in full),82.3%
3,COc1cccc(-c2nn(-c3ccccc3)cc2-c2ccnc(N3CCN(C(=O)c4ccccc4)CC3)c2)c1,97.7%
4,CCC/C=C/C=C/C(=O)N[C@@H](Cc1cc(F)cc(F)c1)C(=O)N[C@@H]1C(=O)N2CCC[C@H]2C(=O)N2CCCC[C@H]2C(=O)N[C@@H](C)C(=O)N2C[C@H](C)C[C@H]2C(=O)O[C@H]1C,-54.1% (active)
5,Oc1c(Cl)cc(Cl)c2ccc(CN3CCCCC3)nc12,79.9%
6,COc1cc(/C=C/C(=O)c2ccc(C)cc2)ccc1Oc1nc(NCCO)nc(N2CCOCC2)n1,107%
7,C#Cc1nc(C2=C(C)C(=O)/C(=N/OC(C)=O)C2)cs1,119%
8,CN1C(=S)N(C)C2C1NN=C1SC(c3ccccc3)=CC(=O)N12 (stereo not given),111%
9,COC1CCN(Cc2ccc3c(NNC(=O)c4cnccn4)nc4cc(F)ccc4n23)C1 (stereo not given),12.5%
10,CS(=O)(=O)Nc1ccc(-c2nn(-c3ccc(S(C)(=O)=O)cc3)cc2/C=C/C(=O)c2ccc(NC(=O)CO[N+](=O)[O-])cc2)cc1,114%
11,Clc1ccc2c(NCCCN3CCOCC3)c3oc4ccccc4c3nc2c1,29.9%
12,N=C1CC(=O)NN1C(=O)CSc1nc2sc3c(c2c(=O)n1-c1ccc(Cl)cc1)CCCC3,123%
13,N#Cc1c(-c2ccc(Cl)cc2)nc2c(-c3ccccc3)c(Nc3ccccc3)nn2c1N,57%
14,N#Cc1ccc(/C=N/NC(=O)c2[nH]c3ccc(Br)cc3c2-c2ccccc2)s1,-13.3% (active)
15,Cc1cc(=O)oc2cc(OCCCOc3ccc(/C=C/C(=O)Nc4ccc(Cl)cc4)cc3)ccc12,68.2%
16,Nc1nc(N)c2c(n1)NC(c1ccc(F)cc1)CC(c1ccc(Nc3nc(NCCO)nc(Nc4ccc(Cl)cc4)n3)cc1)=N2 (stereo not given),28.4%
17,COc1cccc(N2CCN(c3ncnc4c3[nH]c3ccc(F)cc34)C[C@@H]2C)c1,-88.5% (active)
18,COc1cc(/C=C/C(=O)c2ccc(C(F)(F)F)cc2)ccc1Oc1nc(NCCO)nc(N2CCOCC2)n1,108%
19,O=C(N/N=C/c1cccs1)c1[nH]c2ccc(Br)cc2c1-c1ccccc1,-67.6% (active)
20,C/C(=N\NC(N)=O)c1c(O)sc(=O)[nH]c1=O,108%
